The panel holds about 79,000 compounds, 15% with a hit somewhere; the sample as a whole holds those more often. A number with no mark means an inactive call. Activity calls are given as the source filed them. No stated cut-off is given here; in the data, active means growth inhibition above about 70%; inactive means the rest.

Assay [1] in a line: NCI Yeast Anticancer Drug Screen. Data for the rad50 strain (AID 155).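 Further: 0% = growth of vehicle-only cultures of the same strain.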 Particulars: S. cerevisiae rad50 strain growth inhibition; at 50.0 µM; hits give high values. Put shortly: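 Readout: growth inhibition relative to vehicle-treated cultures. Compound exposure was carried out in a genetically defined yeast strain deficient in DNA damage repair.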
Assay [2] can be described thus: NCI Yeast Anticancer Drug Screen. Data for the mec2-1 strain (AID 157). Particulars: S. cerevisiae mec2-1 strain, at 50.0 µM, hits give high values. Put shortly:
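Growth inhibition is read against vehicle-treated controls after compound exposure of the mec2-1 yeast strain, which is defective in DNA damage repair or cell cycle control.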

A short description of assay [3]: NCI Yeast Anticancer Drug Screen. Data for the sgs1 mgt1 strain (AID 161).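 Further: 0% = growth of cultures given vehicle only.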 Particulars: S. cerevisiae sgs1 mgt1 strain, at 50.0 µM, hits give high values. Put shortly:
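Percent growth inhibition was derived by comparing compound-exposed mutant yeast with vehicle-exposed cultures. The strain carries alterations in DNA damage repair.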

A short description of assay [4]: NCI Yeast Anticancer Drug Screen. Data for the cln2 rad14 strain (AID 165).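 Further: 0% = growth equal to vehicle treated cultures.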 The note with it: S. cerevisiae cln2 rad14 strain, at 50.0 µM, hits give high values. Summed up: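 Growth inhibition, relative to vehicle-treated controls, is the read-out. The test organism is a yeast strain with defined genetic alterations, cln2 rad14.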
Assay [5] can be described thus: NCI Yeast Anticancer Drug Screen. Data for the bub3 strain (AID 167). Particulars: S. cerevisiae bub3 mutant strain, at 50.0 µM, hits give high values. Put shortly: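 Readout: yeast growth inhibition, expressed relative to vehicle-only wells. The test organism is a mutant strain from a panel with lesions in DNA repair or checkpoint genes.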
Assay [6] can be described thus: NCI Yeast Anticancer Drug Screen. Data for the mlh1 rad18 strain (AID 175). The note with it: S. cerevisiae mlh1 rad18 strain growth inhibition; at 50.0 µM; hits give high values. Put shortly: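 Cells of a genetically altered yeast strain, deficient in DNA damage repair, were treated with compound. Their growth was then compared with that of vehicle-treated cultures to give inhibition.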

Turning to `OC(CBr)c1cc(-c2ccccc2)nc2c(Cl)cc(Cl)cc12` (stereo not given), the growth inhibition in assay [1] was 31.9%; in assay [2], -8.45%; in assay [3], 33.6%; in assay [4] it was -16.7%; in assay [5], 11.8%; in assay [6], 50.8%.
On to `CCN(CC)CCn1cnc(C#N)c1N`, for which the growth inhibition in assay [1] is 4.45%; in assay [2], 1.05%; in assay [3], -1.35%; in assay [4] it was -27.6%; in assay [5] it was 1.65%; in assay [6], -0.2%.
Turning to `NC1=C(O)/C(=N/NS(=O)(=O)c2ccccc2)C(c2cccc(Cl)c2)O1` (stereo not given), the growth inhibition in assay [1] is 30.4%; in assay [2] it was 23.4%; in assay [3], 48.5%; in assay [4] it was 13.8%; in assay [5], 11.7%; in assay [6], 21.7%.
Consider `O=C(NCCCl)Nc1[nH]c(=O)ncc1Br`, for which the growth inhibition in assay [1] was -13.2%; in assay [2] it was -12.7%; in assay [3] it was -10.8%; in assay [4] it was -44.4%; in assay [5], -6.85%; in assay [6] it was -12.3%.
As to `COC(=O)C(Cc1c[nH]c2ccccc12)NC(=O)c1ccccc1NC(=O)OCc1ccccc1` (stereo not given), the growth inhibition was 5.85% in assay [1]; -13.1% in assay [2]; 9.15% in assay [3]; -14.1% in assay [4]; 15.1% in assay [5]; 7.65% in assay [6].
`CN(C)CCNC(=O)c1nc([N+](=O)[O-])cn1C`: the growth inhibition in assay [1] is 31.9%; in assay [2], 3.55%; in assay [3], -2.25%; in assay [4] it was 7.35%; in assay [5], 20.4%; in assay [6], -69.2%.
As to `Cn1cc(S(=O)(=O)NC(=O)Nc2ccc(Cl)cc2)c(=O)c2ccc(Cl)cc21`, the growth inhibition is 21.6% in assay [1]; 20.8% in assay [2]; 23.1% in assay [3]; -17.5% in assay [4]; 33.2% in assay [5]; 8.75% in assay [6].
For `Cn1c(=O)oc2cc(C(O)CN3CCN(Cc4ccccn4)CC3)c(Cl)cc21` (stereo not given), the growth inhibition in assay [1] is -19.6%; in assay [2], 3.9%; in assay [3], -4.5%; in assay [4], 2.45%; in assay [5], 6.25%; in assay [6] it was 11.4%.
`CCCCCCCCCC1OCCC(C)O1` (stereo not given): the growth inhibition in assay [1] was 20.2%; in assay [2] it was 9.95%; in assay [3] it was -0.6%; in assay [4] it was -20.9%; in assay [5], 9.5%; in assay [6] it was 21.2%.
In the case of `O=[N+]([O-])c1ccc(OC(=S)Oc2ccc([N+](=O)[O-])cc2)cc1`, the growth inhibition in assay [1] is 3.45%; in assay [2], -16.7%; in assay [3], 2.9%; in assay [4] it was -4.4%; in assay [5], -0.05%; in assay [6] it was 1.8%.
As for `COc1ccc(Cl)cc1NC(=O)CC(C)=O`, the growth inhibition in assay [1] was -9.9%; in assay [2], -12.2%; in assay [3], 3.45%; in assay [4] it was 6.45%; in assay [5] it was -3.2%; in assay [6], -5.95%.
`CCCNC1=C(C(=O)OCC)C(=O)CO1`: the growth inhibition is -12.4% in assay [1]; -20.7% in assay [2]; 3.55% in assay [3]; 15.6% in assay [4]; -2.4% in assay [5]; 0.1% in assay [6].
With `O=C(/C=C/c1cccs1)c1ccc(Cl)cc1`, the growth inhibition in assay [1] is -26.6%; in assay [2] it was -41.3%; in assay [3], -9.45%; in assay [4], -2.8%; in assay [5], 2.2%; in assay [6] it was -4.35%.
Consider `COC(=O)c1ccc(OC(=O)Nc2ccc(SC)cc2)cc1`, for which the growth inhibition in assay [1] is 3.2%; in assay [2], 40.5%; in assay [3], 25.4%; in assay [4], -3.4%; in assay [5], 34.2%; in assay [6], 11.7%.
As to `O=C(O)CSCc1cc2c(O)c(c1)Cc1cc(CSCC(=O)O)cc(c1O)Cc1cc(CSCC(=O)O)cc(c1O)Cc1cc(CSCC(=O)O)cc(c1O)C2`, the growth inhibition in assay [1] was -6.9%; in assay [2] it was -5.6%; in assay [3], -6.55%; in assay [4], 14.7%; in assay [5], 43.8%; in assay [6], -0.1%.
For the compound `COC(=O)C1C(O)C(C)C(O)C(C)(O)C=C(C)C2=C3C(=C(C)C(=O)c4c(O)c(c(C)c(OC(C)=O)c43)NC(=O)C(C)=C/C=C\C(C)(O)C(O)C(C)C1O)OCO2` (stereo not given), the growth inhibition is 14.3% in assay [1]; 1.65% in assay [2]; 0.85% in assay [3]; -1.55% in assay [4]; 3.85% in assay [5]; 6.25% in assay [6].
Regarding `O=C1c2ccccc2C(=O)c2c(O)c(Cc3ccccc3)cc(O)c21`, the growth inhibition was 4.75% in assay [1]; 11.9% in assay [2]; 2.2% in assay [3]; 14.5% in assay [4]; 10.2% in assay [5]; 4% in assay [6].
In the case of `COc1ccc(N/N=C(/c2ccccc2)c2noc(-c3ccccc3)n2)cc1`, the growth inhibition in assay [1] was 79.5% (active); in assay [2], 92.2% (active); in assay [3], 88.8% (active); in assay [4], 89.3% (active); in assay [5], 94.1% (active); in assay [6], 92.6% (active).
As for `O=C(O)c1sccc1-c1cccc2ccccc12`, the growth inhibition was 0.5% in assay [1]; 18.6% in assay [2]; 10.9% in assay [3]; -13.3% in assay [4]; -15.6% in assay [5]; -11.8% in assay [6].
Turning to `CCCCCn1c(=O)c2cc3c(=O)n(CCCCC)c(=O)c3cc2c1=O`, the growth inhibition is 14.2% in assay [1]; 7.3% in assay [2]; 16.2% in assay [3]; -52.6% in assay [4]; 10% in assay [5]; -5.6% in assay [6].

The record behind these values is PubChem BioAssay (NCI).
